The record followed here is PubChem BioAssay AID1224852 (National Center for Advancing Translational Sciences (NCATS), 2016).

Results filed as inconclusive are left out. Active and inactive are the calls of the source. Calls follow the shape of the dose curve; as a rule, active = well fitted curve in the direction sought with a large enough effect (not every such curve was filed as active); inconclusive = small, poorly fitted or top-dose-only effect, or effect the other way, or another doubt; inactive = no such curve, though single readings can be large or run the other way.

A short description of the assay: Cell viability assay for measurement of the protective activity of small molecules against cell death caused by Zika virus infection in human neural progenitor cells (hNPCs). The conditions noted are these: hNPC ZIKV-induced death protection, ATP luminescence, 72 h; series mostly up to 46.1 µM. From the text: National Center for Advancing Translational Sciences [NCATS] Johns Hopkins University School of Medicine Florida State University Assay Overview: Zika virus infection causes cell death in certain cell types including human neural progenitor cells (hNPCs), astrocytes, and astrocytoma cell line (SNB-19). This cell viability assay measures the ATP content (level) in human neural progenitor cells (hNPCs) using a luminescence readout that is proportional to viable cell numbers. Decrease in the luminescence signal after Zika virus infection indicates the cell death caused by Zika virus. Small molecule inhibitors […] the decreased luminescence signal after Zika virus infection, indicating the protective effect of that small molecule on the cell death caused by Zika virus infection. This observed protective effect of small molecules against Zika virus induced cell death may result from inhibition of virus replication or cellular response to the virus infection.
Assay Protocol Summary: The medium for hNPCs consists of DMEM/F12, N2 supplement (ThermoFisher, Cat.# 17502048), NEAA (ThermoFisher, Cat. # 11140050), 2 ug/ml heparin, 2 uM cyclopamine, and B27 (ThermoFisher, Cat. # 17504044). The ATP content assay kit (PerkinElmer, Cat.# 6016731) was used to determine cell viability. The reagent was reconstituted and prepared as described by the manufacturer. Cells were seeded in 384- or 1536-well assay plates and cultured at 37 C with 5% CO2 for 16 to 20 hours. The typical cell seeding density in the 1536-well plate assay is 350 cells/well in 3 ul medium for hNPCs in the tissue cultured treated/PDL coated plates. Compounds were added to cells and incubated for one hour before addition of ZIKV solution to cells (2 FFU/cell). After incubation at 37 C with 5% CO2 for 72 hours, the reagent mixture of the ATP content assay kit was added to each well, followed by incubation at room temperature for 10 minutes. The luminescence intensity of the assay plates was measured using a ViewLux plate reader (PerkinElmer). […] The percentage inhibitions of the decreased cell viability by small molecule inhibitors were then calculated.
On to `CC[n+]1c(-c2ccccc2)c2cc(N)ccc2c2ccc(N)cc21`, for which the compound was called inactive. Regarding `O=S(=O)(CC1CS1)c1ccc(Oc2ccccc2)cc1` (stereo not drawn), the compound was classed as inactive. Turning to `CN1CC(=O)N2C(Cc3c([nH]c4ccccc34)[C@H]2c2ccc3c(c2)OCO3)C1=O` (stereo partly drawn), the result was inactive.

For the compound `S=C(SSC(=S)N1CCCCC1)N1CCCCC1`, the call was inactive. Consider `COP(=S)(OC)SCN1C(=O)c2ccccc2C1=O`, for which the call was inactive. As for `COC1(CS(=O)c2ccccc2)CCN(CCc2c[nH]c3ccc(F)cc23)CC1` (stereo not drawn), the result was inactive. Turning to `Oc1ccc([C@H]2CNCc3c2ccc(O)c3O)cc1O`, the compound was called inactive. Turning to `CC(O)CN1CCN(CC(=O)[O-])CCN(CC(=O)[O-])CCN(CC(=O)[O-])CC1.[Gd+3]` (stereo not drawn), the compound was called inactive. On to `O=c1c2ccccc2[se]n1-c1ccccc1`, for which the call was inactive. The same measure for `O=C1C=CC[C@@H]2[C@H]3CCCN4CCC[C@@H](CN12)[C@@H]34`: “inactive”; for `CC(C)N[C@@H]1CCn2c(=O)[nH]c3cccc(c32)[C@@H]1O`: “inactive”.

As for `CC(=C(CCOC(=O)C(C)C)SSC(CCOC(=O)C(C)C)=C(C)N(C=O)Cc1cnc(C)nc1N)N(C=O)Cc1cnc(C)nc1N`, the compound was classed as inactive. As to `CC(C)[N+](C)(CCC(C(N)=O)(c1ccccc1)c1ccccc1)C(C)C`, the outcome was inactive. The same measure for `Cc1ccc([N+](=O)[O-])[c]2c1[O][Hg]2`: “inactive”; for `COc1cccc2c1C(=O)c1c(O)c3c(c(O)c1C2=O)C[C@@](O)(C(=O)CO)CC3OC1CC(N2CCOC(OC)C2)C(O)C(C)O1` (stereo partly drawn): “inactive”; for `CN1CC[C@@]2(C)c3cc(OC(=O)Nc4ccccc4)ccc3N(C)[C@@H]12`: “inactive”. The same measure for `O=C(Nc1ccc(Br)cc1)c1cc(Br)cc(Br)c1O`: “inactive”; for `CC(C)[C@H]1C(=O)N[C@H](CO)Cc2c[nH]c3cccc(c23)N1C`: “inactive”.
